Growth data for seven molecules are collected here from PubChem BioAssay (NCI).

Some test systems named below: HCT-15 colon; HT29 colon; SNB-19 CNS; U251 CNS; PC-3 prostate; UACC-62 melanoma; LOX IMVI melanoma; SK-MEL-28 melanoma; SK-MEL-2 melanoma; EKVX NSCLC; UO-31 renal; TK-10 renal; ACHN renal; CAKI-1 renal; A498 renal; CCRF-CEM leukemia; MOLT-4 leukemia; SK-MEL-5 melanoma; SN12C renal; SNB-75 CNS.
What all share (assay): NCI-60 one-dose screen, 48 h (100 = growth as untreated, 0 = no growth, -100 = all killed)
Common to all, as to conditions: 10 µM unless noted

The panel holds about 83,000 compounds, 20% with a hit somewhere; the sample as a whole holds those more often.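 Activity criterion: percent growth below 10, measured after cells in 96-well plates were exposed to a single compound concentration for 48 hours.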 Values without a mark were called inactive. Activity calls are given as the source filed them.

Take `CN1CCC(OC2c3ccccc3CCc3ccccc32)CC1`: the growth in the assay with HCT-15 colon was 98.8%; in the assay on HT29 colon, 90.1%; in the assay on SNB-19 CNS, 99.2%; in the assay on U251 CNS, 92.5%; with PC-3 prostate it was 78.3%; with UACC-62 melanoma, 98.4%. The growth in the assay with LOX IMVI melanoma is 91.1%; with SK-MEL-28 melanoma it was 94.2%; in the assay with SK-MEL-2 melanoma, 113%; in the assay with EKVX NSCLC, 84.9%; with UO-31 renal, 73.4%; with TK-10 renal it was 89%. Besides, the growth in the assay on ACHN renal was 97.5%; in the assay with CAKI-1 renal, 75.4%; in the assay on A498 renal, 77.9%; in the assay on CCRF-CEM leukemia it was 94.1%; in the assay with MOLT-4 leukemia, 99.5%.

`O=C1c2ccccc2-c2cn(Cc3ccccc3)c3cccc(c23)C1c1cccnc1` (stereo not given): the growth with HCT-15 colon is 31.2%; in the assay with HT29 colon, 4.25% (active); with SNB-19 CNS, 54%; with U251 CNS it was 25%; with SK-MEL-5 melanoma, 21.7%; with UACC-62 melanoma, 47.3%. The growth was 57.4% in the assay on LOX IMVI melanoma; 53.9% in the assay on SK-MEL-28 melanoma; 80.5% with EKVX NSCLC; 59.5% in the assay with SN12C renal; 54.9% in the assay with UO-31 renal; 55.7% in the assay with TK-10 renal. For the same molecule, the growth is 51.2% in the assay on ACHN renal; 51.4% with CAKI-1 renal; 43.3% in the assay on A498 renal; 19.3% in the assay on CCRF-CEM leukemia; 34.8% with MOLT-4 leukemia.

Regarding `CCN1C(=O)C2(Nc3ccccc3S2)c2cc(C)ccc21` (stereo not given), the growth with HCT-15 colon is 101%; in the assay on HT29 colon, 107%; in the assay with SNB-19 CNS it was 107%; in the assay on PC-3 prostate, 89%; in the assay on SK-MEL-5 melanoma, 95.1%; in the assay on UACC-62 melanoma, 102%. The growth in the assay with LOX IMVI melanoma was 103%; in the assay with SK-MEL-28 melanoma it was 105%; in the assay with SK-MEL-2 melanoma it was 111%; with EKVX NSCLC, 103%; in the assay on SN12C renal, 97.7%; in the assay on UO-31 renal, 79.3%. Also, the growth in the assay on TK-10 renal was 107%; in the assay with ACHN renal, 94.2%; in the assay on CAKI-1 renal it was 99%; in the assay with A498 renal, 138%; in the assay with CCRF-CEM leukemia, 9.42% (active); in the assay on MOLT-4 leukemia, 100%.

Regarding `O=C(CCc1nnc2sc(-c3ccccc3)nn12)c1nc2ccccc2[nH]1`, the growth is 98.5% in the assay on HCT-15 colon; 62.1% with HT29 colon; 88.7% in the assay on U251 CNS; 85.7% in the assay on PC-3 prostate; 92.4% in the assay with SK-MEL-5 melanoma; 102% in the assay with UACC-62 melanoma. The growth with LOX IMVI melanoma was 88.3%; with SK-MEL-28 melanoma, 103%; in the assay with SK-MEL-2 melanoma, 104%; in the assay on EKVX NSCLC, 99.5%; in the assay with SN12C renal it was 86.6%; in the assay with UO-31 renal it was 77.5%. For the same molecule, the growth was 108% with TK-10 renal; 101% in the assay on ACHN renal; 103% in the assay with CAKI-1 renal; 80.4% with A498 renal; 78.4% in the assay with MOLT-4 leukemia.

Take `CS(=O)(=O)Nc1cccc(C(=O)NCc2ccc(N3CCOCC3)cc2)c1`: the growth is 104% in the assay on HCT-15 colon; 95% with HT29 colon; 108% with SNB-19 CNS; 107% in the assay on U251 CNS; 104% in the assay on PC-3 prostate; 98.9% with SK-MEL-5 melanoma. In addition, the growth is 113% with UACC-62 melanoma; 99.8% in the assay with LOX IMVI melanoma; 107% in the assay on SK-MEL-28 melanoma; 96.7% in the assay on SK-MEL-2 melanoma; 107% in the assay on SN12C renal; 93% with UO-31 renal. Moreover, the growth was 115% with ACHN renal; 101% in the assay with CAKI-1 renal; 94% in the assay with A498 renal; 99.8% with CCRF-CEM leukemia; 93.2% in the assay on MOLT-4 leukemia.

As for `CC(=O)c1cc(C)c(OC(=O)c2ccccc2)c(C)c1`, the growth was 92.2% with HCT-15 colon; 82.6% in the assay on SNB-75 CNS; 103% in the assay with SNB-19 CNS; 89.9% with PC-3 prostate; 88.9% with SK-MEL-5 melanoma; 90.7% with UACC-62 melanoma. Moreover, the growth with LOX IMVI melanoma was 90.2%; in the assay on SK-MEL-28 melanoma, 117%; in the assay with EKVX NSCLC, 96.5%; with SN12C renal, 102%; with UO-31 renal it was 84.3%; in the assay with ACHN renal it was 103%. Further, the growth was 79.3% in the assay with CAKI-1 renal, 105% in the assay with A498 renal, 85.4% in the assay on CCRF-CEM leukemia and 93.3% in the assay with MOLT-4 leukemia.

On to `Cc1c(C(=O)Nc2nc(-c3ccccc3)cs2)nnn1-c1ccccc1Br`, for which the growth in the assay with HCT-15 colon was 29.5% [50 µM]; in the assay with HT29 colon it was 16.3% [50 µM]; with SNB-19 CNS it was 61.1% [50 µM]; in the assay with U251 CNS it was 50.8% [50 µM]; in the assay with PC-3 prostate, 44.8% [50 µM]; in the assay with SK-MEL-5 melanoma it was -68.6% [50 µM] (active). In addition, the growth with UACC-62 melanoma is 39.4% [50 µM]; in the assay with LOX IMVI melanoma, 12% [50 µM]; in the assay with SK-MEL-28 melanoma, 44.5% [50 µM]; in the assay on SK-MEL-2 melanoma, 40.1% [50 µM]; in the assay on EKVX NSCLC, 30.7% [50 µM]; in the assay on SN12C renal, 50.9% [50 µM]. Moreover, the growth in the assay on UO-31 renal was 41.7% [50 µM]; in the assay on ACHN renal, 41.9% [50 µM]; with CAKI-1 renal it was 33.7% [50 µM]; in the assay on A498 renal, 50.5% [50 µM]; in the assay with CCRF-CEM leukemia it was 41.1% [50 µM]; with MOLT-4 leukemia, 17% [50 µM].
